Measured values taken from PubChem BioAssay AID463173 (ICCB-Longwood Screening Facility, Harvard Medical School, 2010).
Among all 52,000 compounds or so, about 4,300 (8.3%) were called active. This is one part of a sample in which actives are shown more often than they occur. Values without a mark were called inactive. Rule as the data show it: active = survival mostly below about 52% (no sharp cut-off); inactive = mostly above about 56%.

The molecules below were run on DeltatarO mutant (assay: S. aureus survival, RN4220 and DeltatarO strains – OD600, teichoic acid synthesis inhibitors, primary screen (AID 463173)). Details: S. aureus RN4220 wild type/DeltatarO growth, OD600, 18 h, stronger effect = lower value, screened at 18.75 µg/mL (by protocol).
CCOc1ccc(C(=O)N2CC(=O)Nc3ccc(C)cc3C2c2ccc(F)cc2)cc1OCC (configuration not stated) gave a survival of 67%.
Work on CCC(=O)C1=C(c2ccc(F)cc2)N(C(=O)CC)n2c(nnc2-c2ccc(OC)cc2)S1 yielded a survival of 66%.
Cc1cccc2sc(N(Cc3cccnc3)C(=O)CCc3ccccc3)nc12 gave a survival of 117%.
With COc1ccccc1NC(=O)CCn1nc(-c2ccccc2)c2ccccc2c1=O the survival was 42% (active).
CC1CCCN(Cc2c(O)ccc3c(=O)c(Oc4ccccc4Cl)c(C(F)(F)F)oc23)C1 (configuration not stated) gave a survival of 88%.
For COC(=O)c1c(NC(=O)COc2ccc(OC)cc2)sc2c1CCC(C)C2 (configuration not stated), the survival was 66%.
COCCCNc1c2c(nc3ccccc13)CCC2 showed a survival of 125%.
Work on CCCN1CC=C2C(C#N)=C(N)C(C#N)(C#N)C(c3cccc(OC)c3)C2C1 (configuration not stated) yielded a survival of 95%.
O=C(CC1CCCCC1)N1CCN(c2ccccc2)CC1 showed a survival of 82%.
COc1cc(-c2nc(Cn3nnc(C(=O)Nc4cccc(Cl)c4)c3C)c(C)o2)cc(OC)c1OC was tested, and the survival was 80%.
In the case of COc1cccc(CSc2nc(-c3ccccc3OC)nc3c2Cc2c(CO)cnc(C)c2O3)c1, the survival is reported as 57%.
In the case of Cc1nc(-c2ccc(F)cc2)sc1CCNC(=O)c1ccccc1C(F)(F)F, the survival is reported as 97%.
O=S(=O)(Nc1ccc(Cl)cc1)c1ccc(NS(=O)(=O)c2ccc3c(c2)OCCO3)cc1 was tested, and the survival was 38% (active).
Cc1cc(C)c2c(CC(=O)Nc3ccccc3C(F)(F)F)coc2c1 showed a survival of 72%.
In the case of O=C(Nc1ccc(F)cc1)[C@H](Cc1ccccc1)N1Cc2ccccc2C1=O, the survival is reported as 89%.
For COc1ccc(Cn2c(CO)cnc2SCC(=O)NCc2ccco2)cc1, the survival was -5% (active).
COc1cccc(NC(=O)C(=O)NCCc2csc(-c3ccc(C(F)(F)F)cc3)n2)c1 was tested, and the survival was 94%.
Molecule COc1ccc(NC(=O)c2c(NC(=O)c3cccc(C)c3)sc3c2CCCC3)cc1 has a survival of 75%.
Cc1ccc(NC(=O)c2ccc(CN3CC(=O)N4CCCCC4C3=O)cc2)cc1C (configuration not stated) showed a survival of 77%.
For CCN(CC)CCOC(=O)c1ccc(NC(=O)c2cc3cc(OC)ccc3oc2=O)cc1, the survival was 73%.
In the case of Cc1nc(C)c(CCNS(=O)(=O)c2ccc(F)cc2)s1, the survival is reported as 119%.
Cn1c(=O)c2c(-c3ccc(Cl)cc3)n(CCc3ccccc3)cc2n(C)c1=O gave a survival of 93%.
Work on COC(=O)c1ccc(NC(=O)N2CCN(c3nnc(C)c4c(C)n(-c5ccccc5)nc34)CC2)cc1 yielded a survival of 65%.
CCN(C(=O)c1sc2cc(OC)ccc2c1Cl)c1ccccc1 was tested, and the survival was 0% (active).
With O=C(Nc1ccc(F)c(Cl)c1)c1ccc2c(Cl)c3c(nc2c1)CCCC3 the survival was 118%.
For O=C(CSc1nc2c(c(=O)[nH]1)CN(Cc1ccc3c(c1)OCO3)CC2)Nc1cccc(Cl)c1, the survival was 76%.
For CCN1C(C(=O)c2ccccc2)=C(OC(=O)C(C)C)c2ccccc2S1(=O)=O, the survival was 67%.
In the case of COc1cccc(N2CCN(C(=O)c3cc4c(=O)oc5ccc(C)cc5c4s3)CC2)c1, the survival is reported as 89%.
For CC(C)(C)C(=O)Nc1ccc(-c2nc3ccc(NC(=O)C(C)(C)C)cc3[nH]2)cc1, the survival was 105%.
Molecule CCOc1ccc(Nc2c(S(=O)(=O)c3ccc(C)cc3)cnc3ccc(OC)cc23)cc1 has a survival of 59%.
In the case of COc1ccccc1NC(=O)c1cc(S(=O)(=O)N2CCc3ccccc32)ccc1F, the survival is reported as 81%.
With COc1ccc(Cl)cc1NC(=O)Cn1nc(C(F)(F)F)c2c1CCCC2 the survival was 35% (active).
CCOc1ccc(C(=O)Nc2ccc(S(=O)(=O)N3CCOCC3)cc2)cc1OCC gave a survival of 72%.
N#Cc1ccc(CSCC(=O)NN=C2CCCC2)cc1 showed a survival of 65%.
With COc1ccc(CCNC(=O)CSc2nc3ccccc3nc2Cc2ccc(Cl)cc2)cc1OC the survival was 37% (active).
Cc1cc(C)cc(OCCn2c(C3CC(=O)N(c4ccccc4Cl)C3)nc3ccccc32)c1 (configuration not stated) gave a survival of 85%.
With CC(=O)Nc1cccc(NC(=O)Cn2cnc3c2c(=O)n(C)c(=O)n3C)c1 the survival was 70%.
In the case of CCOc1ccc2[nH]c(=O)c(CN(Cc3ccccc3)C(=O)N3CCOCC3)cc2c1, the survival is reported as 105%.
For O=C(c1nc(-c2ccc(Cl)cc2)n2c1CCCCC2)N1CCN(c2ccccc2)CC1, the survival was 88%.
COC(=O)c1ccc(NC(=O)CN(CCc2ccccc2)S(=O)(=O)c2ccc(OC)cc2)cc1 was tested, and the survival was 69%.
COc1ccc(-c2nc(SCC(=O)NCC3CCCO3)c(-c3ccc(C)cc3)[nH]2)cc1OC (configuration not stated) showed a survival of 66%.
In the case of CCSc1nc2ccccc2c(OCc2ccc(Cl)cc2)c1C(=O)OC, the survival is reported as 98%.
Work on COc1ccc(CNC(=O)CN2C(=O)COc3ccc(S(=O)(=O)N4CCOCC4)cc32)cc1 yielded a survival of 75%.
Work on Cc1ccc2c(c1)cc1c(=O)n(CC(=O)N(C)c3ccccc3)nc(C)n12 yielded a survival of 129%.
COc1ccc(CCNC(=O)c2ccc3c(c2)N(Cc2cccc(Cl)c2)C(=O)CS3)cc1OC was tested, and the survival was 54% (active).
Work on O=C(Cn1nnc(-c2ccc(Cl)cc2)n1)NCc1ccc(F)cc1 yielded a survival of 78%.
CN(C(=O)c1ccc2c(c1)N(Cc1cccc(Cl)c1)C(=O)c1ccccc1S2=O)C1CCCCC1 (configuration not stated) gave a survival of 101%.
Molecule CCS(=O)(=O)N1CCc2cc(C(=O)NCc3ccc(C)cc3)ccc21 has a survival of 82%.
CCN(c1ccccc1)C(CNS(=O)(=O)c1ccccc1)c1ccccc1 (configuration not stated) was tested, and the survival was 71%.
COc1ccccc1C(=O)NC(=O)Nc1ccc(-c2cc(C(F)(F)F)nn2-c2ccccc2)cc1 was tested, and the survival was 30% (active).
Molecule Cc1cc(C)n2c(Nc3ccccc3)c(-c3ccccc3)nc2n1 has a survival of 72%.
COc1ccccc1NC(=O)C1=C(C)Nc2ncnn2C1c1cccn1C (configuration not stated) was tested, and the survival was 8% (active).
For Cn1c(=O)oc2cc(S(=O)(=O)N3CCC(C(=O)NCc4ccccc4Cl)CC3)ccc21, the survival was 125%.
In the case of CC(=O)Nc1ccc(NC(=O)c2oc3ccc4c(c3c2C)C(=O)CC(C)(C)O4)cc1, the survival is reported as 75%.
CCOc1ccccc1NC(=O)Cc1noc2ccc(C)cc12 showed a survival of 48%.
CCN1CCN(c2cc(C)c3cc(NC(=O)c4cccc(C(F)(F)F)c4)ccc3n2)CC1 was tested, and the survival was 63%.
For Cc1ccc(NC(=O)CN(CCc2ccccc2)S(=O)(=O)c2ccccc2)c(C)c1, the survival was 38% (active).
In the case of Cc1ccc(Cl)cc1N1CCN(C(=O)CCCCCn2c(=O)[nH]c3ccccc3c2=O)CC1, the survival is reported as 78%.
CCN1CCN(C(c2cccc(F)c2)c2c(O)cc(C)n(CCOC)c2=O)CC1 (configuration not stated) showed a survival of 73%.
Molecule Cc1cc2c(cc1NS(=O)(=O)c1ccc(NC(=O)CC(C)C)cc1)n(C)c(=O)c(=O)n2C has a survival of 86%.
For Cc1sc2ncn(CC(=O)N3CCN(c4ccc(F)cc4)CC3)c(=O)c2c1S(=O)(=O)N1CCC(C)CC1, the survival was 75%.
CCN1CCN(c2cc(C)c3cc(NC(=O)c4cc(Br)ccc4Cl)ccc3n2)CC1 was tested, and the survival was 32% (active).
Work on CCOC(=O)c1ccccc1NC(=O)N1CC(C)Oc2ccc(C)cc21 (configuration not stated) yielded a survival of 50%.
CC1CCCN(CCCNC(=O)Cn2ncc3c([nH]c4ccccc43)c2=O)C1 (configuration not stated) showed a survival of 94%.
COc1ccc(-c2oc3ncn4nc(-c5ccccc5O)nc4c3c2-c2ccc(OC)cc2)cc1 showed a survival of 62%.
With c1ccc(-c2nc(-c3cccnc3)no2)cc1 the survival was 98%.
With O=C1CC(c2ccccc2)Cc2[nH]c(=O)c(C(=O)Nc3cccc(Cl)c3)cc21 (configuration not stated) the survival was 8% (active).
CCOc1cccc(NC(=O)CSc2ncc(-c3ccccc3)[nH]2)c1 gave a survival of 49%.
CC(C)(C)n1cnc2cc(NCc3ccccc3Cl)ccc21 was tested, and the survival was 7% (active).
For Cc1cccc(N(CC(=O)NCCSCc2cccc(Cl)c2)S(=O)(=O)c2ccccc2)c1C, the survival was 57%.
Work on O=C(Nc1ccccc1Cl)[C@H](CSCc1ccccc1)N1Cc2ccccc2C1=O yielded a survival of 58%.
Molecule CCN(c1cc(C)cc(C)c1)S(=O)(=O)c1nnc(NC(=O)C2CCCCC2)s1 has a survival of 105%.
COc1ccc(-c2nc(SCC(=O)NC3CCCC3)c(-c3ccccc3)[nH]2)cc1OC gave a survival of 65%.
Cn1c(C(=O)NCCc2ccccc2)cc2c(=O)n3ccccc3nc21 was tested, and the survival was 48% (active).
Work on Cc1cc(C)c2nc(N(Cc3cccnc3)C(=O)Cc3ccccc3)sc2c1 yielded a survival of 79%.
O=C(O)CC1CCCC(c2ccccc2)C1=O (configuration not stated) was tested, and the survival was 91%.
CC(C)(C)c1nnc(NS(=O)(=O)c2ccc(F)cc2)s1 gave a survival of 82%.
CCOc1ccc(OCC)c(NS(=O)(=O)c2c(C(=O)N3CCC(C)CC3)c(C)n(C)c2C)c1 was tested, and the survival was 8% (active).
CC1(C(=O)NC2CCCCC2)Cc2ccccc2C(=O)N1Cc1ccccc1Cl (configuration not stated) was tested, and the survival was 43% (active).
CC(C)(C)OC(=O)N1CCC(c2c(C(=O)N3CCN(c4ccccc4)CC3)cnn2-c2ccccc2)CC1 was tested, and the survival was 81%.
In the case of CCOC(=O)c1cnc2cc(F)c(F)cc2c1Nc1ccccc1O, the survival is reported as 156%.
With CCN(Cc1ccccc1)C(=O)c1cc2c(=O)[nH]c3ccc(C)cc3c2s1 the survival was 49%.
CCOC(=O)c1noc2ncn(CC(=O)O)c(=O)c12 showed a survival of 54%.
Work on CC1CCN(c2nc3ccc(C(=O)N4CCN(c5ccccc5)CC4)cc3s2)CC1 yielded a survival of 72%.
CCS(=O)(=O)N1CCC(n2c(C(F)(F)F)nc3cccnc32)CC1 gave a survival of 76%.
Molecule Cc1ccc(NC(=O)Cn2c(CCC(=O)O)ccc2-c2cccs2)cc1Cl has a survival of 59%.
O=C(NCc1ccccc1)c1nc(S(=O)(=O)Cc2ccc(F)cc2)ncc1Cl was tested, and the survival was -6% (active).
Cc1ccccc1C(=O)Nc1ccc(-c2nc3ccccc3o2)cc1 was tested, and the survival was 101%.
Molecule O=c1ccc2cc(S(=O)(=O)NCc3ccc(Cl)cc3)ccc2[nH]1 has a survival of 91%.
Work on CCOC(=O)c1c(NC(=O)Cc2coc3cc(C)ccc23)sc2c1CCCC2 yielded a survival of 95%.
Work on CC(C)n1c(=O)c2oc3ccccc3c2n(Cc2ccccc2F)c1=O yielded a survival of 50%.
In the case of Cc1ccc(C(=O)Nc2ccc(-c3nc4ccccc4s3)c(O)c2)c(C)c1, the survival is reported as 84%.
